Drawing on PubChem BioAssay AID1578 (Sanford-Burnham Center for Chemical Genomics, 2009), this text covers inhibition for 58 compounds.

The whole screen tested about 290,000 compounds, of which about 3,000 (1%) were called active. The sample holds actives, similar compounds and a random draw of the others, so the mix is not that of the screen. A number with no mark means an inactive call. Cut-off read from the data, not from the text of the source: active = inhibition mostly above about 36% (no sharp cut-off); inactive = mostly below about 34%.

The experiment can be described thus: inhibition of NOD1-driven NF-kB reporter – cell-based, luminescence, uHTS, primary screen (AID 1578).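 Note: HEK-293T reporter cells stimulated with the NOD1 agonist gamma-tri-DAP.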 The note with it: NOD1-driven NF-kB luciferase reporter cells, at 4 µM, hits give high values.
Consider `CC(C)C1Nc2ccc(C(=O)NCc3ccco3)cc2NC1=O` (stereo not drawn), for which the inhibition is -8.3%.

For the compound `COc1cc(/C=C(\C#N)C(N)=O)ccc1OS(=O)(=O)c1ccc(C)cc1`, the inhibition is 14.7%.

On to `N#CC(c1ccc(Cl)cc1)c1ccc2c(C(F)(F)F)cc(C(F)(F)F)nc2n1` (stereo not drawn), for which the inhibition is 39.5%.

Take `O=c1c2ccccc2cnn1CCOc1cccc(Br)c1`: the inhibition is -51.9%. As to `CN(C)Cc1ccc(F)cc1Sc1cc(Cl)ccc1Cl`, the inhibition is 63.7% (active). As for `Cn1c(=O)oc2cc(S(=O)(=O)NCCC(=O)N3CCN(c4ccccc4)CC3)ccc21`, the inhibition was -5.7%. Turning to `NS(=O)(=O)c1ccc(CCNC(=O)c2cc(-c3cc(Cl)ccc3O)n[nH]2)cc1`, the inhibition is -5.8%.

As for `Cc1[nH]n(C(N)=S)c(=O)c1N=Nc1ccc(Br)cc1`, the inhibition was -21.9%. With `N#Cc1nc(Cc2ccccc2)oc1NCc1ccccc1Cl`, the inhibition is 57% (active).

`CCOc1ccc(S(=O)(=O)NCCSCc2ccco2)cc1`: the inhibition is 3.8%. With `O=C1CC(c2ccccc2F)c2cc3c(cc2N1)CCC3` (stereo not drawn), the inhibition is 8.6%. The same measure for `COc1ccc(Oc2ccc(N/C=C3\CCCC3=O)cc2)cc1`: -29.4%; for `CCOC(=O)C1CCCN(C(=O)CCNS(=O)(=O)c2cc(Br)cnc2N)C1` (stereo not drawn): -11.8%. As for `Cc1cccc(-n2ncc3c(N(C)Cc4ccccc4)ncnc32)c1`, the inhibition was 2.1%. Regarding `COC(=O)c1cc(C(=O)c2ccccc2)n2c(=O)/c(=C\N(C)C)sc12`, the inhibition is -11.3%.

As for `CC1=C(C(=O)N(C)C)C(c2cccc(Cl)c2)NC(=O)N1` (stereo not drawn), the inhibition is -23.2%. Consider `COC(=O)C1(CC2CC(c3cccc(Br)c3)=NO2)CCN(C(=O)OC(C)(C)C)CC1` (stereo not drawn), for which the inhibition is 43.4% (active). As to `Cc1cc(C)c(NC(=O)COC(=O)c2cc([N+](=O)[O-])ccc2N2CCOCC2)c(C)c1`, the inhibition was -25.6%. Regarding `Cc1nc2sc(C(N)=O)c(N)c2c(C)c1CC(=O)c1ccccc1`, the inhibition is 84.2% (active). As for `CC(=O)c1c(C)n(-c2ccc(C)cc2)c2ccc(O)cc12`, the inhibition was 33.3%.

On to `CCOC(=O)Cc1ccc(NC(=O)c2ccccc2Br)cc1`, for which the inhibition was -20.3%.

On to `O=C(CCCN1C(=O)S/C(=C/C=C/c2ccccc2)C1=O)Nc1ccc(C(=O)O)cc1`, for which the inhibition is -38%. For the compound `Oc1[nH]c(=S)sc1C=C1N=c2ccccc2=N1`, the inhibition is -5.9%. For `COc1ccc(CC(=O)OCC(=O)NCCc2ccccc2)cc1OC`, the inhibition was -25.2%.

Turning to `C=CCc1cc(S(=O)(=O)c2ccc(O)c(CC=C)c2)ccc1O`, the inhibition is 47.4% (active). Consider `CCNC(=S)Nc1cccc(F)c1C`, for which the inhibition is -29.3%. For `Cc1cccc(OCC(=O)Nc2nc3ccc([N+](=O)[O-])cc3s2)c1`, the inhibition was 55.9%. With `CC(=O)N(C(C)=O)S(=O)(=O)c1ccc(N=NN2CCOCC2)cc1`, the inhibition is -25.7%. Regarding `O=C(CN1CCN(S(=O)(=O)N2CCCCCC2)CC1)Nc1ccc(Br)cc1`, the inhibition is -32.9%. Turning to `CCC(O)(CC)C(=O)NN(C(=O)CCl)c1ccccc1`, the inhibition was -63.3%. In the case of `O=C(N/N=C/c1ccc2c(c1)OCO2)c1ccc2c(c1)OCO2`, the inhibition is -42.6%. The same measure for `COc1ccc(/C=C/c2ccc3cccc(O)c3n2)c(OC)c1OC`: 16.5%; for `CCCCCCNC(=O)CCc1nc2cccnc2n1Cc1ccc(OC)cc1`: -10.4%; for `CSc1ccc(/C=N/Nc2ccc(Cl)c(C(=O)O)c2)cc1`: -22.8%. The same measure for `FC(F)(F)c1ccccc1NC(=S)NN1CCOCC1`: -11.5%; for `CCOc1ccc(-c2nc(N)ncc2-c2ccc(OC)cc2)c(O)c1`: 7.2%. The same measure for `CCCc1cc(NCCCO)n2c(nc3ccccc32)c1C#N`: -0.5%; for `CC(C)(C)NCC(O)(c1ccc(Cl)cc1)c1ccc(Cl)cc1`: -30.2%. Turning to `O=C(Nc1ccccc1Cl)c1ccc2ccccc2c1`, the inhibition was -11.1%. Consider `COc1ccc(C(=O)NC(CC(=O)O)c2cc([N+](=O)[O-])ccc2Cl)c(SC)c1` (stereo not drawn), for which the inhibition was -14.4%.

With `Cc1ccc(OCc2nnc(SCC(N)=O)n2N)cc1`, the inhibition is -1.8%. Consider `CC1Cc2ccccc2N1c1ncnc2c1nnn2Cc1ccccc1` (stereo not drawn), for which the inhibition was -0.2%. The same measure for `COc1cc(/C=C2/SC(=S)NC2=O)ccc1OS(=O)(=O)c1ccc(C)cc1`: 93.4% (active). Consider `Cc1cc(OCCCn2ccnc2)cc(C)c1Cl`, for which the inhibition was 7.6%. As for `COc1cc(OC)c(C(=O)/C=C/c2ccccc2)c(O)c1O`, the inhibition is 21.4%.

For the compound `CSc1ccc(NC(=O)Nc2cccn(Cc3ccccc3F)c2=O)cc1`, the inhibition was 89.6% (active). The same measure for `Cc1ccc(C(=O)Nc2sc(C)c(C)c2C(=O)c2ccccc2)cc1`: -9.8%; for `COc1ccc2c(c1)c(CC(=O)Nc1ccc(C)cc1)c(C)n2C(=O)c1ccc(Cl)cc1`: 24.5%.

With `N#CCC(=O)NNC(=S)Nc1ccccc1C(F)(F)F`, the inhibition was 42.8% (active). `COc1ccc(-c2csc(NC(=S)NC(=O)c3ccc(S(=O)(=O)N(C)C)cc3)n2)cc1OC`: the inhibition is -1.9%. With `CC(Oc1ccc(Cl)cc1Cl)c1nc(-c2ccc(NC(=O)c3ccncc3)cc2)no1` (stereo not drawn), the inhibition was 42.3% (active).

Turning to `Nc1[nH]c(N=NC(=O)c2ccccc2)c2ccccc12`, the inhibition is -58.4%. `Nn1cnnc1N/N=C/c1ccc(Cl)cc1Cl`: the inhibition was -3.2%.

In the case of `CCC(=O)N1c2ccc(S(=O)(=O)N3CCN(c4ccccc4Cl)CC3)cc2CC1C` (stereo not drawn), the inhibition is 8.1%. As for `O=C(CCCN1C(=O)/C(=C\c2cccs2)SC1=S)Nc1ccccn1`, the inhibition is 4.3%. For `O=C(CSc1nc(-c2ccccc2)c(-c2ccccc2)[nH]1)Nc1ccc2c(c1)OCO2`, the inhibition was -5.7%. Turning to `CCc1ccc(OCC(=O)N/N=C(\C)c2ccccc2OC(F)F)cc1`, the inhibition is -2.9%. As to `COc1ccc2c(c1)sc1nc(=O)ccn12`, the inhibition was -3.3%.
